Screens from PubChem.
HPGD inh: qHTS Assay for Inhibitors of HPGD (15-Hydroxyprostaglandin Dehydrogenase). 15-hydroxyprostaglandin dehydrogenase [NAD(+)] (Homo sapiens), P15428. purified HPGD, NADH fluorescence kinetic, PGE2 substrate. Potency, µM, for the others: at the highest dose activity change, negative = inhibition, usual class: inhibitors. actives 4.3% (n = 150,000). AID 894, 2007; active = well fitted inhibition curve with a large enough effect, not every such curve was filed as active; inconclusive = small, poorly fitted or top-dose-only effect, or another doubt; inactive = no such curve, though single readings can be large or run the other way; also: potency is read from the fitted curve at half-maximal effect; % is scaled to controls: 0 for no effect and ±100 for the full control effect
Target sequence (P15428 whole entry, looked up): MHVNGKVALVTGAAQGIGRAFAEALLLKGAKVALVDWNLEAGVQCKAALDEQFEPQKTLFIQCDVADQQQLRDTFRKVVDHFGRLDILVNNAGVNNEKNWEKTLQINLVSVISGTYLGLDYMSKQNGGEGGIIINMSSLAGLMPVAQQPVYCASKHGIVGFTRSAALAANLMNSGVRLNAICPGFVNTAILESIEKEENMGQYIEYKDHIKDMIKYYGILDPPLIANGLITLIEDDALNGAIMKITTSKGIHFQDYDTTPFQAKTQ
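NADH formation kinetics: reaction with 30 uM PGE2 and 1 mM NAD+ (final), 20 nM enzyme, Tris-HCl pH 8 with Tween 20, after 15 min compound preincubation at room temperature. Fluorescence change, last versus first of five reads.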
PNC assembly inh: High Content Assay for Compounds that inhibit the Assembly of the Perinucleolar Compartment; actives 3.1% (n = 140,000); AID 2417, 2010; activity change (PNC), negative = inhibition, % at 10 µM; PC3M PTB-GFP, PNC prevalence imaging, 16 h; stronger effect = lower value;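 active = readout at or below -70, meaning at least 70% loss of cells showing the perinucleolar compartment, a nuclear body marking cancer cells; inconclusive = readout between -30 and a set limit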;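 also: plate controls were DMSO wells for no effect and camptothecin positive control wells for full effect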
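PC3M cells stably expressing PTB-GFP, 750–1000 cells/well, treated 16 h at 37 °C with compound (23 nl of library stock), in duplicate. After paraformaldehyde fixation and Hoechst stain, imaged at 20x; PNC prevalence scored by image analysis.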
CBFb RUNX1 block: qHTS Assay for Compounds Blocking the Interaction Between CBF-beta and RUNX1 for the Treatment of Acute Myeloid Leukemia | AlphaScreen CBFb-His/RUNX1-biotin binding, biochemical | Potency, µM (highest dose often 59.8 µM), without a hit: top-dose activity, negative = inhibition, usual class: inhibitors | 230,000 tested, under 10 active; also: % of control where 0% means no effect
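Room-temperature protein-protein interaction test with 30 nM each of His-tagged CBF-beta and biotinylated RUNX1, 15 min with compound, then 90 min with nickel plus streptavidin beads. Signal read in AlphaScreen mode.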
HTT cytoprotect: qHTS Multiplex Assay to Identify Dual Action Probes in a Cell Model of Huntington: Cytoprotection (ATP); PC12 HTT-Q103 induced, cytoprotection, ATP luminescence, 40 h; AID 1471, 2008; actives 0.14% (n = 230,000); Potency, µM (top dose mostly 56.4 µM), for inactives: cytoprotection (ATP increase), usual class: activators; also: potency is read from the fitted curve at half-maximal effect; % of control where 0% means no effect; nearly all actives have a fitted effect of over 45% in size
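Huntington model: PC12 line, ecdysone-inducible HTTQ103 exon1–GFP, tebufenozide 100 nM. Test articles in a dose series. Endpoint luminescence from cellular ATP.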
ALDH1A1 block: qHTS Assay for Inhibitors of Aldehyde Dehydrogenase 1 (ALDH1A1); Aldehyde dehydrogenase 1A1 (Homo sapiens), P00352; Purified ALDH1A1, NADH fluorescence, propionaldehyde substrate; Potency, µM (titrated, usually from 75.3 µM), for inactives: at the top dose activity, negative = inhibition, hits mostly inhibitors; actives 7.3% (n = 220,000); AID 1030, 2008; active = well fitted inhibition curve with a large enough effect, not every such curve was filed as active; inconclusive = small, poorly fitted or top-dose-only effect, or another doubt; inactive = no such curve, though single readings can be large or run the other way;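 also: potency is read from the fitted curve at half-maximal effect; plate controls were no enzyme wells and a reference inhibitor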
Target sequence (P00352 whole entry, looked up): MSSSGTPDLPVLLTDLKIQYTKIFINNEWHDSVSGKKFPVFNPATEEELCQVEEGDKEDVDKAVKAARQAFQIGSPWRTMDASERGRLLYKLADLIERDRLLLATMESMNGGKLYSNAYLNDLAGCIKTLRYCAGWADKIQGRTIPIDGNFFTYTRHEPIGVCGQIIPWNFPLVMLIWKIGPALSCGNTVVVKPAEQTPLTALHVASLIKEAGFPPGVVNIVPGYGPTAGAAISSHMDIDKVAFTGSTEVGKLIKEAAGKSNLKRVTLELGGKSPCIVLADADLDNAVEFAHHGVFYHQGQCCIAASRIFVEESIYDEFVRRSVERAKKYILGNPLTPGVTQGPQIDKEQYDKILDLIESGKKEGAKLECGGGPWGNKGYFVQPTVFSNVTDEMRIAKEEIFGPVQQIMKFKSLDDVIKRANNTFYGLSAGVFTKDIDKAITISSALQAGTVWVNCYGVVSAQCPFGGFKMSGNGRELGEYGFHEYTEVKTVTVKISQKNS
HttQ103 aggreg: qHTS Multiplex Assay to Identify Dual Action Probes in a Cell Model of Huntington: Aggregate Formation (GFP). actives 1.1% (n = 220,000). Potency, µM (titrated, usually from 46.1 µM), inactives show top-dose activity change, negative = inhibition, hits mostly inhibitors. PC12 HttQ103-GFP aggregates, Acumen cytometry, 40 h; also: potency is read from the fitted curve at half-maximal effect; % is scaled to controls: 0 for no effect and ±100 for the full control effect; nearly all actives have a fitted effect of over 60% in size
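Steps: seed 1500 PC12 HTTQ103-GFP cells/well; add tebufenozide, 100 nM final; add compound titration; add ATPLite reagent; quantify GFP aggregates by laser scanning cytometry.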
An asterisk follows results filed as active; ? = inconclusive; nt = no result shown; [ ] = dose if it differs, or a comment. Shown are actives, neighbours in structure and some others; about 11% of the full set was active somewhere. Unless noted, calls follow the shape of the dose curve; as a rule, active = well fitted curve in the direction sought with a large enough effect; inconclusive = small, poorly fitted or top-dose-only effect, or another doubt; inactive = no such curve, though single readings can be large; an effect the other way counts as inactive or inconclusive.

SMILES	HPGD inh	PNC assembly inh	CBFb RUNX1 block	HTT cytoprotect	ALDH1A1 block	HttQ103 aggreg
CCCCCOC(=O)C1=C(C)N(C)C(=O)NC1c1cc(Br)c(O)c(OC)c1 (configuration not stated)	-2%	?	3%	-24%[10 µM]	-2%	3%
c1ccc(COC2CCCN(Cc3nc(Cc4ccccc4)no3)C2)cc1 (configuration not stated)	nt	nt	10%	-7%[10 µM]	14µM*	0%[9.22 µM]
O=C(O)[C@H]1CCCC[C@@H]1C(=O)Nc1nc2ccccc2[nH]1	-7%	nt	nt	4%[10 µM]	-2%[13.5 µM]	nt
NC(N)=NC[C@H](N)C(=O)O	-9%	nt	nt	-5%[10 µM]	3%[13.5 µM]	nt
COc1cc(/C=N/Nc2ncc(C(F)(F)F)cc2Cl)cc(OC)c1O	14µM*	-16	16%	7%[10 µM]	-24%	-5%
Cc1ccc(NC(=O)CSC2=C(C#N)C(c3ccco3)CC(=O)N2)cc1 (configuration not stated)	-6%	-20	-4%	-7%	14µM*	-8%[9.22 µM]
Cc1ccc(CSc2ccc(-c3ccc4c(c3)OCO4)nn2)cc1	?	8	3%	-22%[10 µM]	11µM*	-7%
COc1ccc(C2c3sc(=O)[nH]c3SC3C4CCC(C4)C23)cc1 (configuration not stated)	?	-30	-8%	22%[10 µM]	22µM*	12%
CSc1ccccc1N=Cc1nc(-c2ccccc2)oc1O	?	36	9%	-1%	5µM*	20%
Cc1cccc2nc(-c3ccccc3)nc(N[C@@H](CO)c3ccccc3)c12	?	26	-29%	17%[10 µM]	4%	-17%
CC(=O)NCCCC[C@H](NC(=O)OC(C)(C)C)C(=O)Nc1ccc2c(C(F)(F)F)cc(=O)oc2c1	nt	nt	28%	nt	nt	nt
Cc1cc(NC(=O)CC(C)(C)C)nc2c1c(=O)oc1ccccc12	-9%	-119*	-1%	-6%[10 µM]	?	-8%
COCCn1c(=O)c(-c2ccc(OC)cc2)nc2cnc(Nc3ccccc3)nc21	-2%	nt	nt	-3%	5%	nt
NC(=O)C(=O)O	-5%	nt	-5%	-5%[1.9 µM]	-3%	nt
CCS(=O)(=O)c1ccc(O)c(NC(=O)c2cc(OC)c(OC)c(OC)c2)c1	-17%	?	-4%	-5%	16µM*	8%
O=C(O)C=C1C2CC3CC(C2)CC1C3	5%	-82*	9%	-1%	-1%	-7%
CCOC(=O)C1CCN(C(=O)c2ccc(CNS(=O)(=O)c3ccc(C)cc3)cc2)CC1	nt	nt	-2%	-30%	0%	-12%
Cc1ccccc1CSCC(=O)c1c(N)n(CC(C)C)c(=O)n(C)c1=O	-9%	40	7%	13%	28µM*	12%
COc1ccc(CCn2c(-c3ccco3)nc3ccccc3c2=O)cc1OC	3%	?	3%	0%[10 µM]	-10%	-12%
CCCCc1ccc(NC2=NCC(=O)N2CCc2ccccc2)cc1	nt	nt	9%	2%[10 µM]	11%	-15%[9.22 µM]
O=C(C1=C[C@@H](c2ccccc2)C[C@@H](OCCCCO)O1)N1CCOCC1	nt	nt	14%	4%[10 µM]	?	-5%[9.22 µM]
Cc1cccc(C)c1NC(=O)CN1CCCCCC1	nt	nt	nt	?	nt	11%
O=C(CSc1nnc(-c2ccccc2)n1-c1ccc(Cl)cc1)NNC(=S)Nc1ccccc1	-18%	18	-17%	14%[10 µM]	16µM*	16%
Cc1noc(C)c1-c1ccc2ncnc(NCc3ccc(C(F)(F)F)o3)c2c1	nt	nt	4%	nt	nt	nt
O=C(CC(NC(=O)c1ccccc1Cl)c1ccccc1)NCCc1ccc(Cl)cc1 (configuration not stated)	-3%	-108*	2%	5%[1.9 µM]	-3%	12%
SMILES	HPGD inh	PNC assembly inh	CBFb RUNX1 block	HTT cytoprotect	ALDH1A1 block	HttQ103 aggreg
O=C(CN(Cc1ccc2c(c1)OCO2)C(=O)CNC(=O)c1ccco1)NC1CCCCC1	-7%	7	-8%	-9%	22µM*	5%
CN1CCN(C(=O)c2ccc3ccccc3c2)CC1	16µM*	2	-3%	-15%	-3%	9%
CCOC(=O)c1ccc(NC(=O)N(CC)CC)cc1	0%	-92*	12%	-23%	12%	-22%
O=C(c1ccco1)N1CCN(CCOCCOc2cccc3ccccc23)CC1	3%	-80*	-4%	-14%	-11%	-10%
O=C(c1ccco1)N1CCN(Cc2nc(Cc3ccccc3)no2)CC1	nt	nt	1%	2%[10 µM]	22µM*	-17%[9.22 µM]
CCC(C)C(NC)C(=O)O (configuration not stated)	3%	nt	nt	nt	4%	nt
O=C(Nc1nccs1)c1ccc(N2C(=O)C3CCCCC3C2=O)cc1 (configuration not stated)	nt	nt	-6%	-2%[10 µM]	?	-16%[9.22 µM]
O=C(Nc1ccc(OCC(=O)N2CCC(Cc3ccccc3)CC2)cc1)c1ccco1	-17%	?	1%	-53%	10µM*	-51%
COc1ccc(Nc2ccc(OC)cc2)cc1	nt	nt	?	-17%[10 µM]	nt	7%[9.22 µM]
O=[N+]([O-])c1ccccc1/C=C/C=N/n1c(-c2cc(-c3ccccc3)n[nH]2)n[nH]c1=S	nt	nt	-12%	-10%[10 µM]	12%	-13%[9.22 µM]
COCCCNC(=O)Cn1cc(C(C)=O)c2ccccc21	-3%	?	5%	4%	3%	-10%
CCN(CC)S(=O)(=O)c1cccc(-c2n[nH]c(=S)n2/N=C/c2ccc(OC)cc2)c1	16µM*	17	-8%	13%[10 µM]	?	15%
O=C(c1ccc(CNc2c(N3CCOCC3)c(=O)c2=O)cc1)N1CC=C(c2ccccc2)CC1	25µM*	-18	1%	10%[10 µM]	-6%	-14%
Cc1cc(N2CCN(c3ccccc3)CC2)nc(-c2ccccc2)n1	-17%	?	1%	12%	-1%	-9%
CCCC(=O)Nc1ccc(Oc2ccc(NC(=O)CCC)cc2)cc1	-9%	-100*	-4%	-8%[10 µM]	2%	-9%
COc1ccc(Nc2nc3c(C)cccc3cc2C#N)c(OC)c1	3%	6	18%	-3%[10 µM]	-3%	3%
C=CCNC(=O)CCCOc1ccc(C)cc1	7.1µM*	21	3%	4%[10 µM]	6%	?
